D1 antagonist = blocks dopamine activation of the human D1 receptor; P21728; HEK293 TREx D1 cells, calcium flux, dopamine EC80; stronger effect = lower value; activity change, negative = inhibition, % at 10 µM; 3.2% of 360,000 active; in the data active = activity change below about -30%; also: % is scaled to controls: 0 for no effect and ±100 for the full control effect
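Inducible Hek293 Trex D1 cells (tetracycline, overnight, 30 C). Calcium dye 30–90 min RT. Antagonist mode: EC80 dopamine added after 180 s compound read.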
TRHR PAM = TRH receptor (human) allosteric enhancement; enhancement, % at 2 µM; TRHR cells, fluo-8 calcium fluorescence, EC20 TRH enhancement; 0.66% of 360,000 active; in the data active = enhancement above about 30%; also: 0% is about no effect
Target sequence (P34981 whole entry, looked up): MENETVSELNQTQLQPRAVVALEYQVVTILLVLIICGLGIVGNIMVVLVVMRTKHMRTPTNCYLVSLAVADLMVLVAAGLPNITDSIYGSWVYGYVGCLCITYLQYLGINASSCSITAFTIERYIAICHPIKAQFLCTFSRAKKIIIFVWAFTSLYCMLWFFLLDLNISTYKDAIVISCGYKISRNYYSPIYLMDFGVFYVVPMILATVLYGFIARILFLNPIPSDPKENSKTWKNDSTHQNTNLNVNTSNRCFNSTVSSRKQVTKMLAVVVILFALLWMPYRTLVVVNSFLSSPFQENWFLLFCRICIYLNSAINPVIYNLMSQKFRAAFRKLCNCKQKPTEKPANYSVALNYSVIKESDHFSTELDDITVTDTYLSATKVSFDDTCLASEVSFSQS
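Enhancer read-out: after compound pinning and an initial kinetic agonist-mode read, an EC20 of TRH (10 nM final) was injected and fluo-8 calcium signal (Ex 480/Em 530) followed at 1 s/cycle for 100 cycles in TRHR-expressing cells.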
D1 potentiator = human D1 dopamine receptor positive modulation | P21728 | HEK293 TREx D1 cells, calcium flux, dopamine EC20 potentiation | potentiation, % at 10 µM | 0.036% of 360,000 active; in the data active = potentiation above about 30%; also: 0% is about no effect
D1 ag = activates the human D1 dopamine receptor | 1% of 360,000 active | activation, % at 2 µM | AID 504660 | HEK293 T-REx D1 cells, calcium flux, agonist mode; also: 0% is about no effect
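Tetracycline-induced HEK293 TREx D1 cells, force-coupled to calcium signalling, were dye-loaded with a no-wash calcium kit. Compound was pin-added after a 10 s baseline. Fluorescence was read kinetically at 1 cycle/s for 180 s, with calcium rises flagged as agonism.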
TRHR agonist = agonists of human TRH receptor. P34981. TRHR cells, calcium flux fluo-8, FDSS agonist mode. activation, % at 2 µM. 0.18% of 360,000 active. AID 493084; also: 0% is about no effect
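TRHR-expressing cells, plated overnight in medium with 10% serum, were loaded with fluo-8 calcium dye at room temperature. After a 10 s baseline, library compound was pin-added and calcium release was recorded kinetically (ex 480/em 530) as agonist response.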
Numbers without * were called inactive; ! = not confirmed by another sample. This is a sample that favours compounds with a hit; in the whole collection about 4.6% have one here. Rule as the data show it, unless noted: active = activation above about 30%; inactive = the rest.

SMILES	D1 antagonist	TRHR PAM	D1 potentiator	D1 ag	TRHR agonist
CCCOC(=O)c1c(-c2ccccc2)nc(CC)c(C(=O)SCC)c1CCC	-48*	5	-1	-1	0
CCN1CCN(C(c2ccc(Cl)cc2)c2c(O)cc(C)n(CCOC)c2=O)CC1 (centres undefined)	-39*	8	2	-2	0
O=C(CCc1ccccc1)N1CCN(c2ccccc2F)CC1	-9	-2	2	0	0
COc1ccc(NC(=O)CN2CCN(c3nc(-c4cccc(OC)c4)cs3)CC2)cc1	-37*	3	-26	2	0
CNC(=O)c1c(NC(=O)c2cc(=O)c3cc(C)c(C)cc3o2)sc2c1CCCC2	5	2	-1	0	-1
Cc1nc(N2CCCC2)c2c(C(=O)N3CCN(c4cccc(Cl)c4)CC3)c(C)oc2n1	6	-11	1	1	-1
COc1ccccc1C(=O)Nc1cc2c(cc1N1CCCCC1)n(C)c(=O)n2C	-9	-7	-2	2	-1
COCCCNC(=O)C1CCN(c2cc(C)nc3c(-c4ccc(Cl)cc4)c(C)nn23)CC1	-28	8	-3	1	0
CC(C)(C)N=C1NN=C(c2ccc(Cl)cc2)CS1	-40*	6	-11	0	0
Cc1ccc(S(=O)(=O)CCC(=O)OCC(=O)c2ccc(C)c(C)c2)cc1	-31*	4	-10	11	0
CCC(C(=O)NCCc1ccccc1)n1nc(C)c2sc3ccccc3c2c1=O (centres undefined)	-2	0	-2	1	0
O=C(O)c1cc(Cl)ccc1-c1ccc(/C=C/c2cc(C(F)(F)F)[nH]c(=O)n2)o1	-14	-2	9	97*	73*
CC(C)C(NC(=O)c1ccccc1F)C(=O)NCc1ccccc1 (centres undefined)	-57*	-4	-9	0	0
CCC(C(=O)Nc1ccc(C(=O)OC)cc1)n1c(=O)c(-c2ccccc2NC(C)=O)nc2ccccc21 (centres undefined)	-26	-4	0	-1	0
Cc1c(-c2ccc(F)cc2)nc(N)c(C#N)c1-c1cccnc1	10	4	5	2	-1
COc1ccc2cc(-c3nnc(Nc4ccccc4)s3)c(=O)oc2c1	-13	0	0	3	1
O=C(NCC(c1ccco1)S(=O)(=O)c1ccc(Cl)cc1)c1ccccc1F (centres undefined)	-4	3	-2	0	1
OC1CCN(Cc2cn(Cc3ccccc3)nc2-c2cc3ccccc3o2)CC1	-31*	6	-6	25	5
COc1ccccc1NC(=S)N(Cc1ccccc1)Cc1cccs1	-54*	11	-2	12	0
COc1ccccc1C(=O)Nc1c(C(=O)NC(C)(C)C)oc2ccccc12	64	12	33*	33*	1
CCOC(=O)c1c(NC(=O)c2ccc(Br)cc2)sc2c1CCCC2	10	0	-6	0	0
CC(NCC(O)COC1CCC(C(C)(C)C)CC1)c1ccccc1 (centres undefined)	0	14	25	112*	1
COc1ccc(C(=O)NCC2COc3ccccc3O2)cc1S(=O)(=O)N1CCOCC1 (centres undefined)	-34*	-3	-4	0	-1
CC(Cc1cccs1)NC(=O)Nc1ccc([N+](=O)[O-])cc1 (centres undefined)	-35*	0	-4	24	0
COc1ccccc1CNC(=O)CCCn1c(=O)c2cccn2c2ccccc21	-36*	-8	-4	26	-1
SMILES	D1 antagonist	TRHR PAM	D1 potentiator	D1 ag	TRHR agonist
O=C(Cn1cnc2c(nnn2Cc2ccc(F)cc2)c1=O)OCc1ccccc1	2	0	-3	0	-1
Cc1n[nH]c(C)c1S(=O)(=O)N(CC(=O)NCc1ccccc1Cl)c1ccc(C(C)C)cc1	22	8	3	4	-1
Cc1ccccc1C(=O)Nc1ccc(N2CCN(C)CC2)nc1	8	-4	-4	1	-1
CC(OC(=O)Cn1[nH]c(=O)c2ccccc2c1=O)C(=O)Nc1ccc(F)cc1 (centres undefined)	-30*	7	-7	6	0
O=C(Nc1ccc(F)c(Cl)c1)Nc1csc2ccccc12	-33*	-10	-10	14	0
COC(=O)c1ccccc1NC(=O)c1noc2c1CSc1ccccc1-2	-2	0	-1	10	1

Screening data deposited in PubChem by National Center for Advancing Translational Sciences (NCATS).
